In PubChem BioAssay (NCATS):
Records with an inconclusive call do not appear. Values without a mark were called inactive. Active and inactive are the calls of the source. Calls come from the whole dose curve; as a rule, active = well fitted inhibition curve with a large enough effect; inconclusive = small, poorly fitted or top-dose-only effect; inactive = flat fitted curve, though single readings scatter.

Molecular target: Phospholipid hydroperoxide glutathione peroxidase GPX4 (Homo sapiens) (UniProt P36969)
Assay: Primary qHTS Assay for Inhibitors of Recombinant Selenoprotein Glutathione Peroxidase 4 (GPX4) (AID 1845192); note: nearly all actives have a fitted effect of over 65% in size
Details: recombinant GPX4, GR-coupled NADPH fluorescence, 15 min; series mostly up to 50 µM; activity change, negative = inhibition: at the top concentration
Text: Assay Provider: Elias S.J. Arner MD PhD.
Department of Medical Biochemistry and Biophysics
Karolinska Institutet, Solna, Stockholm, Sweden
Selenoprotein glutathione peroxidases (GPX), like the ubiquitously expressed GPX1 and the ferroptosis modulator GPX4, enact their antioxidant activities by reducing hydroperoxides using glutathione. […] GPX1 and GPX4 inhibitors have thus shown promise as anti-cancer agents. Existing inhibitors are often promiscuous, or modulate GPX activity only indirectly, so novel direct inhibitors identified through screening against GPX1 and GPX4 could be valuable. Here, we developed optimized glutathione reductase (GR)-coupled GPX assays for the biochemical high-throughput screen (HTS) of almost 12,000 compounds with known mechanisms of action. Initial hits were triaged using a GR counter-screen, assessed for isoform specificity using a separate GPX2 assay, and were assessed for general selenocysteine-targeting activity using a thioredoxin reductase (TXNRD1) assay. With this suite of assays, we identified novel GPX1/GPX2- and GPX4-specific inhibitors and can here present a validated pipeline for future discovery research for selenoprotein-targeting agents.
SEQUENCE No. (e.g., 1, 2, 3, etc.); […] (e.g., Cells, Incubation, Reagent, etc.); VALUE; DESCRIPTION.
1; Reagent 1; 3 uL; 333.33 nM GPx4 enzyme or no enzyme control in 1536-well, black, solid Greiner assay plate.
2; Compound; 25 nL; Kalypsis pin tool (Wako USA) equipped with a 1536-well pin head.
3; Incubation; 30 min; room temperature.
4; Reagent 2; 1 uL; 500 nM GR, 5 mM GSH, 2.5 mM NADPH solution
5; Reagent 3; 1 uL; 2.5 mM CHP in 50% EtOH.
6; Detection; Fluorescence; ViewLux microplate reader, excitation 340 nm and emission 450 nm.
7; Incubation; 15 min; room temperature.
8; Detection; Fluorescence; ViewLux microplate reader, excitation 340 nm and emission 450 nm.
NOTES (numbers refer to Sequence numbers above)
1. 3 µL of 333.33 nM GPX4 and 0.016% BSA in assay buffer (50 mM Tris-HCl, 2 mM EDTA (pH 7.5), 150 mM NaCl) was added to columns 3-48 of 1536-well plates using a BioRAPTR Flying Reagent Dispenser (Let's Go Robotics (LGR), Carlsbad, CA). A no-enzyme control (0.01% BSA in TES assay buffer) was added to columns 1-2.
2. 25 nL, library and DMSO controls were added to each well with a pin tool (Kalypsys).
3. The assay plates were incubated for 30 minutes at room temperature.
4. 1 µL of master mix (500 nM glutathione reductase (GR), 5 mM reduced glutathione (GSH), 2.5 mM NADPH in assay buffer) was added.
5. 1 µL of cumene hydroperoxide (CHP) ([2.5 mM] in 50% EtOH) was then added within 5 minutes to initiate the reaction. Final concentrations were: 200 nM GPX4, 1 mM GSH, 0.5 mM CHP, 0.5 mM NADPH, 100 nM GR, 0.01% BSA.
6. Initial fluorescence readout (t=0) at 340/450 nm was measured using a ViewLux multimodal detector (PerkinElmer, Waltham, MA).
8. Endpoint fluorescence readout (t=15) at 340/450 nm was measured 15 min after room temperature incubation.
% is set by controls: 0 for no effect and ±100 for the full control effect.

Phospholipid hydroperoxide glutathione peroxidase GPX4 (Homo sapiens), sequence (P36969 whole entry, looked up): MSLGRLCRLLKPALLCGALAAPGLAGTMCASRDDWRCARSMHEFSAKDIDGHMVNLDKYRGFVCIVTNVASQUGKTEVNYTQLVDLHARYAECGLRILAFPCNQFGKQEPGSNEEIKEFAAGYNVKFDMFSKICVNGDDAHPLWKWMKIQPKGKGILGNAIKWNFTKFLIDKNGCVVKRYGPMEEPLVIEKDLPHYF

Row | SMILES | Potency | activity change, negative = inhibition | outcome
1 | CC(C)C[C@H]1C(=O)N2CCC[C@H]2[C@]2(O)O[C@](NC(=O)[C@@H]3C=C4c5cccc6[nH]c(Br)c(c56)C[C@H]4N(C)C3)(C(C)C)C(=O)N12 | inactive |  | 
2 | CC(C)COC(=O)OCN1C(=O)CN(CCN2CC(=O)N(COC(=O)OCC(C)C)C(=O)C2)CC1=O |  | -16.5% | 
3 | COc1cc2c(cc1OC)[C@@H]1CC(=O)[C@@H](CC(C)C)CN1CC2 | inactive |  | 
4 | O=C1OC2(c3ccc(O)cc3Oc3cc(O)ccc32)c2ccccc21 |  | -15.2% | 
5 | CN(C)/N=N/c1nc[nH]c1C(N)=O |  |  | inactive
6 | C#C[C@]1(O)CC[C@H]2[C@@H]3CCc4cc(OC5CCCC5)ccc4[C@H]3CC[C@@]21C |  | -24.1% | 
7 | CC(=O)OCC(=O)NCCCOc1cccc(CN2CCCCC2)c1 |  | -16.2% | 
8 | c1ccc(-c2ccc(C(c3ccccc3)n3ccnc3)cc2)cc1 (stereo not given) |  |  | inactive
9 | O=c1ccc2ccccc2o1 |  | -0.216% | 
10 | N[C@H](Cc1c[nH]c2ccccc12)C(=O)O |  | -20.1% | 
11 | Oc1c(I)cc(Cl)c2cccnc12 |  | -9.01% | 
12 | COc1cc(N)c(Cl)cc1C(=O)NC1CCN(CCCOc2ccc(F)cc2)CC1OC (stereo not given) |  | -6.5% | 
13 | CC(=O)CC(c1ccc([N+](=O)[O-])cc1)c1c(O)c2ccccc2oc1=O (stereo not given) |  | -16.2% | 
14 | c1ccc(CNCCNCc2ccccc2)cc1 |  |  | inactive
15 | CCN1CCCC1=O |  |  | inactive
16 | C/C=C(/C(=C/C)c1ccc(O)cc1)c1ccc(O)cc1 |  | -19% | 
17 | C[C@@H]1C(=O)NC2=Nc3cccc(Cl)c3CN21 |  | -6.56% | 
18 | CCCCOc1ccc(C(=O)CCN2CCCCC2)cc1 |  |  | inactive
19 | COC(=O)[C@H]1[C@H]2C[C@H]3c4[nH]c5ccccc5c4CCN3C[C@H]2CC[C@@H]1O |  |  | inactive
20 | NC(=NCCCCCCN=C(N)/N=C(\N)Nc1ccc(Cl)cc1)/N=C(\N)Nc1ccc(Cl)cc1 | inactive |  | 

Row | SMILES | Potency | activity change, negative = inhibition | outcome
21 | C[C@]12C=CC(=O)C=C1[C@@H](F)C[C@@H]1[C@@H]2[C@@H](O)C[C@@]2(C)[C@H]1CC[C@]2(O)C(=O)CO |  | -6.36% | 
22 | C[C@@H]1C[C@H]2[C@@H]3CCC4=CC(=O)C=C[C@]4(C)[C@@]3(F)[C@@H](O)C[C@]2(C)[C@H]1C(=O)CO |  | -9.55% | 
23 | C[C@H]1C[C@H]2[C@@H]3CCC4=CC(=O)C=C[C@]4(C)[C@@]3(Cl)[C@@H](O)C[C@]2(C)[C@@]1(O)C(=O)CO |  |  | inactive
24 | CCOC(=O)[C@H](CCc1ccccc1)N[C@@H](C)C(=O)N1Cc2ccccc2C[C@H]1C(=O)O |  | -8.64% | 
25 | CCn1cc(C(=O)O)c(=O)c2cnc(N3CCCC3)nc21 |  | -6.64% [at 9.73 µM] | 
26 | O=C1OC(c2ccc(O)cc2)(c2ccc(O)cc2)c2ccccc21 |  |  | inactive
27 | CCCOC(C(=O)OC1CCN(C)CC1)(c1ccccc1)c1ccccc1 |  | -0.345% | 
28 | CC(=O)O[C@H]1C[C@@H]2CC[C@@H]3[C@H](CC[C@@]4(C)[C@H]3C[C@H]([N+]3(C)CCCCC3)[C@@H]4OC(C)=O)[C@@]2(C)C[C@@H]1[N+]1(C)CCCCC1 |  | -10.7% | 
29 | CC(O)(P(=O)(O)O)P(=O)(O)O |  |  | inactive
30 | N[C@@H](Cc1cnc[nH]1)C(=O)O |  | -5.42% | 
31 | CC(=O)OCC(=O)[C@@]12OC(C)(C)O[C@@H]1C[C@H]1[C@@H]3C[C@H](F)C4=CC(=O)C=C[C@]4(C)[C@@]3(F)[C@@H](O)C[C@@]12C | inactive |  | 
32 | C=C1C(=C/C=C2\CCC[C@]3(C)[C@@H]([C@H](C)/C=C/[C@@H](O)C4CC4)CC[C@@H]23)C[C@@H](O)C[C@@H]1O |  |  | inactive
33 | CC/C(=C(/CC)c1ccc(O)cc1)c1ccc(O)cc1 | inactive |  | 
34 | O=C1c2ccccc2C(=O)C1c1ccccc1 |  | 1.7% | 
35 | O=C(OCCOCCO)c1ccccc1Nc1cccc(C(F)(F)F)c1 |  | -10.6% | 
36 | CCCCOc1ccc(OCCCN2CCOCC2)cc1 |  | 3.27% | 
37 | Nc1ccc(C(=O)O)cc1 |  |  | inactive
38 | CC(=O)OCC(=O)[C@@]1(O)[C@H](C)C[C@H]2[C@@H]3CCC4=CC(=O)C=C[C@]4(C)[C@@]3(F)[C@@H](O)C[C@@]21C | inactive |  | 
39 | O=C(O)CNC(=O)c1ccccc1 |  |  | inactive
40 | CCC(NC(C)C)C(O)c1ccc(O)c(O)c1 (stereo not given) | inactive |  | 
